Screen size: about 16,000 compounds; about 5,100 (32%) were called active. Not shown: some 25% with an inconclusive outcome. Calls come from the whole dose curve; as a rule, active = well fitted curve in the direction sought with a large enough effect; inconclusive = small, poorly fitted or top-dose-only effect, or effect the other way; inactive = no such curve, though single readings can be large or run the other way. The list shows a part of the results.
Each molecule was assayed against Cytochrome P450 3A4 (Homo sapiens) (UniProt P08684) (assay: Cytochrome panel assay with activity outcomes). Details: recombinant CYP, pro-luciferin dealkylation, luminescence, p450-cyp3a4; series mostly up to 57.1 µM.
Protocol: The P450 gene superfamily is involved in the metabolism and clearance of xenobiotics. This assay used various human CYP P450 isozymes to measure the dealkylation of various pro-luciferin substrates to luciferin. The luciferin is then measured by luminescence after the addition of a luciferase detection reagent. Pro-luciferin substrate concentration in the assay was equal to its KM for its CYP P450 isozyme. Inhibitors and some substrates limit the production of luciferin, and decrease measured luminescence.
NCGC Assay Protocol Summary:
1, Reagent, 2 uL, Isozyme and Pro-Luciferin
2, Library compounds, 23 nl, 40 uM to 0.24 nM dilution series
3, Controls, 23 nl, Isozyme specific inhibitor
4, Reagent, 2 uL, NADPH regeneration solution
5, Incubation time, 60 min, Isozyme specific temperature
6, Reagent, 4ul, Detection reagent
7, Incubation time, 20 min, Isozyme specific temperature
8, Detection, 1 sec, ViewLux luminescent read
The luciferase-based P450-GloTM Screening Systems were obtained from Promega (Madison, WI) for CYP 1A2 (V9770), CYP 2C9 (V9790), CYP2 C19 (V9880), CYP 2D6 (V9890), and CYP 3A4 Luciferin-PPXE (V9910) and were adapted for 1,536-well microplates and an automated protocol. The control compounds furafylline for 1A2 (F124), sulfaphenazole for CYP 2C9 (S0758), ketoconazole for CYP 2C19 (K1003), quinidine for 2D6 (Q3625), and ketoconazole for 3A4 (K1003) were purchased from Sigma Aldrich (St. Louis, MO). Recombinant P450 enzymes were obtained from baculovirus constructs expressed in insect cells (BD/Gentest).
Medium-binding white solid Kalypsys plates used. Mixtures kept on ice. 1A2: 10 nM 1A2, 100 uM Luc-ME, 100 mM KPO4; 2C9: 10 nM 2C9, 100 uM Luc-H, 25 mM KPO4; 2C19: 5 nM 2C19, 10 uM Luc-H EGE, 50 mM KPO4; 2D6: 5 nM 2D6, 30 uM Luc-ME EGE, 100 mM KPO4; 3A4: 10 nM, 25 uM Luc-PPXE. All amounts are reflected in their final concentration, working concentration is 2x.
NADPH regeneration solution: 1.3 mM NADP+, 3.3 mM glucose-6-phosphate, 3.3 mM MgCl2, 0.4 U/mL glucose-6-phosphate dehydrogenase for all isozymes, 200 mM KPO4 for 3A4. Mixture prepared at RT but kept on ice during automated run.
RT incubation in auxilliary plate hotel for 1A2, 2D6, and 3A4; 37C for 2C9 and 2C19.
Keywords: P450, CYP1A2, CYP2C19, CYP2C9, CYP2D6, CYP3A4, Luciferase, MLSMR, MLSCN, NIH Roadmap, qHTS, NCGC
% is set by controls: 0 for no effect and ±100 for the full control effect.

Sequence of Cytochrome P450 3A4 (Homo sapiens) (P08684 whole entry, looked up): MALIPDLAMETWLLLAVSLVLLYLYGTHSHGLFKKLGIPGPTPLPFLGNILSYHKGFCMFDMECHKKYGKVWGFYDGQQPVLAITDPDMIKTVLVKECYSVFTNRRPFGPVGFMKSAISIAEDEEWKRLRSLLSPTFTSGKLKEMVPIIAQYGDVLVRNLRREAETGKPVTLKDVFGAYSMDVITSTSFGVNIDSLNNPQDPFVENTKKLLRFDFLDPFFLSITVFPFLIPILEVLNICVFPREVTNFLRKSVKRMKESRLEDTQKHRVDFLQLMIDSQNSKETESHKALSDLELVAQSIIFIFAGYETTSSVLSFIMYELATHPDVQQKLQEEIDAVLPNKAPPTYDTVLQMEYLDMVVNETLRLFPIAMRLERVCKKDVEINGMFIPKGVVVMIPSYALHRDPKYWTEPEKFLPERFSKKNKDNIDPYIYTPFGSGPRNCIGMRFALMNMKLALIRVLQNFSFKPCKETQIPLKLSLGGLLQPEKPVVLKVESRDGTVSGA

SMILES | AC50 | activity, negative = inhibition
Cc1cn2c(-c3ccncc3)nnc2s1 | inactive | 
CC(C)=CCC/C(C)=C/CO/N=C1/C[C@@H](O)[C@@H](O)[C@@H]2[C@@H]3C(=O)N(Cc4ccc5c(c4)OCO5)C(=O)[C@H]3CC[C@@H]12 | 1.58 µM (active) | 
Nc1ccn([C@@H]2CC[C@H](CO)O2)c(=O)n1 | inactive | 
Cc1cc(NC(=O)CSc2nnc(-c3ccccc3)n2Cc2ccco2)no1 | 15.8 µM (active) | 
O=C(O)c1cc([N+](=O)[O-])ccc1NCCCc1ccccc1 | inactive | 
Cc1ccc(-n2ncc3c2ncn2nc(-c4ccco4)nc32)c(C)c1 | inactive | 
c1ccc2c(-n3ccnc3)nc(-c3ccoc3)nc2c1 | 0.2 µM (active) | 
COC(=O)[C@@]1(Cc2ccc(OC)cc2)[C@H]2c3cc(C(=O)N(C)C)[nH]c3C[C@H]2CN1C(=O)c1ccccc1 | 1.58 µM (active) | 
COc1ccc(CNC(=O)Nc2cccs2)cc1OC | 22.4 µM (active) | 
C[C@@H](C[C@H](N)C(=O)O)C(=O)O |  | -6.03% [at 11.4 µM] (inactive)
O=C(O)[C@@H]1CCCN1 |  | -4.77% [at 11.4 µM] (inactive)
C[C@H](CCC(=O)NCC(=O)O)[C@H]1CC[C@H]2[C@H]3[C@@H](C[C@@H](O)[C@]12C)[C@]1(C)CC[C@H](O)C[C@@H]1C[C@@H]3O | inactive | 
C[C@H]1O[C@@H](CC(=O)O)Cc2c1c(O)c1c(O)cc(-c3cc(=O)c4c(=O)c5c(c(=O)c=4c3=O)C[C@H](CC(=O)O)O[C@@H]5C)c(O)c1c2O |  | -6.62% [at 11.4 µM] (inactive)
COc1ncc2nc(-c3ccc(Cl)cc3)c(=O)n(C)c2n1 | 25.1 µM (active) | 
O=C(CP(=O)(c1ccccc1)c1ccccc1)Nn1cnnc1 | inactive | 
O=C(O)c1ccccc1C(=O)NNc1ccc(Cl)cc1 | 7.94 µM (active) | 
CCN(CC)C(=O)CSc1nnc(C2CCCCC2)o1 | inactive | 
Cc1c(NC(=O)CN2C(=O)C3C4C=CC(C4)C3C2=O)c(=O)n(-c2ccccc2)n1C (stereo not given) | 22.4 µM (active) | 
CN(C)CCC=C1c2ccccc2CCc2ccccc21 | inactive | 
Cc1ccc(NC(=O)CCC(=O)NNS(=O)(=O)c2ccccc2)c(C)c1 |  | 21.8% [at 2.29 µM] (inactive)
Cc1onc(C(=O)/C=C/N(C)C)c1C(=O)Nc1nccs1 | inactive | 
COCC1C2CC[C@H]3C(OCc4ccc(F)cc4C(F)(F)F)OC[C@]4(C)[C@H]3C2=C(CN4C(=O)OC(C)(C)C)[C@H](C)C1COC (stereo not given in full) | 15.8 µM (active) | 
FC(F)(F)c1ccccc1-c1nc(NCCN2CCOCC2)c2ccccc2n1 | 7.94 µM (active) | 
O=c1n(-c2ccccc2)c(=O)n2n1CC[C@H]1/C(=N\OCc3ccccc3)[C@H]3O[C@@H]3[C@@H](O)[C@@H]12 |  | -7.77% [at 11.4 µM] (inactive)
Cc1cc(C)c(S(=O)(=O)n2ccc(-c3ccc(OCCN(C)c4ccccn4)cc3)n2)c(C)c1 | 2.24 µM (active) | 

SMILES | AC50 | activity, negative = inhibition
C=CCNC(=O)c1ccccc1Cl | inactive | 
COCCn1c(=O)c(-c2ccc(F)cc2)nc2cnc(N(C)C)nc21 | inactive | 
Cc1ccc2c(C)nc(Nc3nc(CSc4nc5ccccc5[nH]4)cc(=O)[nH]3)nc2c1 | 2.82 µM (active) | 
CC(C)NC[C@H](O)c1ccc2ccccc2c1 | inactive | 
COc1ccc(COC(=O)N/N=C2/C[C@@H](O)[C@@H](O)[C@@H]3[C@@H]4C(=O)N(c5cccc(Oc6ccccc6)c5)C(=O)[C@H]4CC[C@H]23)cc1 | 3.16 µM (active) | 
O=C(O)CC/C=C\CC[C@H]1[C@@H](N2CCCCC2)[C@@H](O)C[C@@H]1OCc1ccc(-c2ccccc2)cc1 | inactive | 
CCOC(=O)c1cnn(-c2nc(-c3ccc(F)cc3)cs2)c1C(F)(F)F | inactive | 
COc1ccccc1CN1CCCC2(CCN(S(C)(=O)=O)CC2)C1 | inactive | 
C=CCNc1nc(Cl)nc(Nc2ccc(OC)cc2)n1 | 14.1 µM (active) | 
Cc1cc2c(cc1S(N)(=O)=O)S(=O)(=O)CCC2 | inactive | 
CC(C)NC(=O)N1CCC2(CC1)CCN(C(=O)c1cnccn1)CC2 | inactive | 
CO[C@]1(C2=NCCN2)COc2ccccc2O1 | inactive | 
N#C/C(=C/N1CCOCC1)c1ccccc1 | inactive | 
CCN(CC)CCOc1ccc(Cc2ccccc2)cc1 | inactive | 
Cc1cnc(CNc2ncnc3ccc(-c4cccc(NS(C)(=O)=O)c4)cc23)cn1 | 12.6 µM (active) | 
Cn1cccc1C(=O)N1CCC[C@@]2(CCN(c3ccncc3)C2)C1 | 1 µM (active) | 
COc1ccc(OC)c(C2CC(=O)C3=C(C2)NC(=O)CC3c2ccc(O)c(OC)c2)c1 (stereo not given) | 8.91 µM (active) | 
COC(=O)COc1cccc(NC(=O)c2ccc(C)cc2)c1 | 17.8 µM (active) | 
Cc1cc(Cl)ccc1OCC(=O)NCc1ccncc1 | 1.41 µM (active) | 
CN(C)CCN1C(=O)C(O)=C(C(=O)c2cc3ccccc3o2)C1c1cccc(Br)c1 (stereo not given) |  | 27.7% [at 2.29 µM] (inactive)
COc1ccc2cc3cc(C(=O)NCCN4CCN(c5ccccc5F)CC4)oc3nc2c1 | 14.1 µM (active) | 
O=C(c1cc(C(F)(F)F)cc(C(F)(F)F)c1)N1CCC[C@@]2(CCN(Cc3nccs3)C2)C1 | 3.16 µM (active) | 
Cc1ccc(NC(=O)NNS(=O)(=O)c2ccc(Br)cc2)cc1 | inactive | 
c1ccc(-n2ncc3c2ncn2cnnc32)cc1 | inactive | 
COC(=O)[C@@]1(Cc2ccc(F)cc2)[C@@H]2[C@@H](CC(=O)[C@H]2CC(=O)C(=O)N(C)C)CN1C(=O)c1ccccc1 | 6.31 µM (active) | 

SMILES | AC50 | activity, negative = inhibition
O=C(O)C1=CCNCC1 | inactive | 
N#C/C(=C\c1ccc(O)c(O)c1)C(=O)NCCCc1ccccc1 | 2.51 µM (active) | 
COc1ccc(NC(=O)N2CC3(CCN(C(=O)c4csnn4)CC3)C2)cc1 | inactive | 
COCCn1c(=O)c(-c2cccs2)nc2cnc(N(C)C)nc21 | 7.94 µM (active) | 
Cc1nc(N=Nc2cc(S(=O)(=O)O)ccc2S(=O)(=O)O)c(COP(=O)(O)O)c(C=O)c1O | inactive | 
CC(C)C(=O)Cc1ccc2ccccc2n1 |  | -6.02% [at 11.4 µM] (inactive)
CCCS(=O)(=O)N1CCCC(C(=O)NCCN2CCOCC2)C1 (stereo not given) |  | 0.644% [at 11.4 µM] (inactive)
Nc1nc(SCc2ccccc2Cl)cc(C(=O)O)n1 |  | -1.56% [at 11.4 µM] (inactive)
CCNC(=O)C/C(C)=N/NC(=O)C12CC3CC(CC(C3)C1)C2 |  | 18.8% [at 2.29 µM] (inactive)
CN(C)Cc1ccc(-c2cc3onc(-c4ccccc4)c3c(=O)n2C)cc1 |  | 8.36% [at 11.4 µM] (inactive)
N[C@@H](CSCc1ccc(I)cc1)C(=O)O |  | -8.11% [at 11.4 µM] (inactive)
Clc1ccc(C2=C3CCCCn4c(-c5ccccc5)c[n+](c43)C2)cc1 | inactive | 
CC1(C)Cc2c(sc3nc(SCC(=O)NCc4ccccc4)n(-c4ccccc4)c(=O)c23)CS1 | 3.55 µM (active) | 
O=S(=O)(c1ccccc1)N1CCC2(CCCN(Cc3ccncc3)C2)CC1 | 3.98 µM (active) | 
C=CCc1cccc2cc(C(=O)N(CC)CC)c(=O)oc12 | 11.2 µM (active) | 
COc1ccc(O[C@H]2C=C[C@@H](c3ccccc3)O[C@@H]2CO/N=C\[C@@H](C)[C@H](OCc2ccccc2)C(C)C)cc1 | 3.98 µM (active) | 
COC(=O)CNC(=O)/C=C/c1ccc(OC)cc1 | inactive | 
O=C(NCCN1CCOCC1)c1csc2c1CCCCC2 |  | -7.18% [at 2.29 µM] (inactive)
C[C@@H](C(=O)Nc1ccc2ccccc2c1)[C@H]1C[C@]1(C)[C@H](NC(=O)c1cnccn1)c1ccccc1 | 0.631 µM (active) | 
Clc1cccc(Oc2cnc3ccccc3n2)c1 | inactive | 
Cn1c(=O)c(-c2cc(F)cc(F)c2)nc2cnc(N3CCOCC3)nc21 | inactive | 
CCOC(=O)CSC1=C(C#N)C(c2sccc2C)C(C(C)=O)=C(C)N1 (stereo not given) |  | 19% [at 2.29 µM] (inactive)
CN1CCCC2(CCN(C(=O)c3cccn3C)CC2)C1 | inactive | 
Cc1cc(O)c(C(C)C)cc1N=Cc1ccccc1O | 3.16 µM (active) | 
Cc1c(NCc2cc(Cl)ccc2O)c(=O)n(-c2ccccc2)n1C | 14.1 µM (active) | 

SMILES | AC50 | activity, negative = inhibition
CC1(C)CC(=O)C2=C(C1)N(Cc1cccnc1)C(=O)C2(NC(=O)c1cccnc1)C(F)(F)F (stereo not given) | 12.6 µM (active) | 
CC(=O)NC1=NC(=O)C(C)S1 (stereo not given) |  | -3.3% [at 2.29 µM] (inactive)
C[C@@H](CCCCC(=O)Nc1ccc(C(F)(F)F)cc1)NCCc1cnc[nH]1 | 5.01 µM (active) | 
O=C(O)[C@@H](O)[C@@H](O)[C@@H](O[C@H]1O[C@@H](CO)[C@@H](O)[C@@H](O)[C@@H]1O)[C@@H](O)CO | inactive | 
COC(=O)[C@@]1(Cc2ccccc2)[C@H]2c3cc(C(=O)N4CCCC4)n(Cc4nc5ccccc5[nH]4)c3C[C@H]2CN1C(=O)c1ccccc1 | 1.26 µM (active) | 
COc1cccc(-c2cc(NCc3cccnc3)ncn2)c1 | 3.98 µM (active) | 
CC(=O)NC1=NC(=O)CS1 | inactive | 
CCOC(=O)c1cnc2c(cnn2C)c1NCCCN(C)C | inactive | 
COc1cccc2cc(NC(=O)C3CCCCC3)c(=O)oc12 | inactive | 
CCc1ccc(N/C(SCc2ccccc2C)=C(/C#N)C(=O)NCc2ccco2)cc1 | 6.31 µM (active) | 
NCCCCN | inactive | 
O=c1cnc2cnc(Oc3ccccc3)nc2n1C1CC1 | inactive | 
Cc1ccc(-c2ccc(/C=N/N3C(=O)C4C5C=CC(C6CC56)C4C3=O)o2)c([N+](=O)[O-])c1 (stereo not given) | 2.24 µM (active) | 
O=C(CSc1ccccc1C(=O)O)NCc1ccco1 | inactive | 
COc1cccc(CNCCc2c[nH]c3ccccc23)c1OCc1ccccc1F | 4.47 µM (active) | 
CS(=O)(=O)Nc1cccc(-c2ccc3ncnc(N4CCOCC4)c3c2)c1 | 7.94 µM (active) | 
Cc1ccc(OC(=O)c2cccc(C(=O)Oc3ccc(C)cn3)n2)nc1 | inactive | 
CCCNS(=O)(=O)c1ccc(OCC(=O)OC)cc1 | inactive | 
C[C@@H](C(=O)NCCF)[C@H]1C[C@]1(C)[C@H](NC(=O)OCc1ccccc1)c1ccccc1 | 3.98 µM (active) | 
O=C(Nc1cccc(Cl)c1Cl)c1snnc1-c1ccccc1 | inactive | 
Cc1nc2cnc(N3CCN(C)CC3)nc2n(C)c1=O | inactive | 
CC(C)NC(=O)c1ccc(-c2cccc(C(F)(F)F)c2)o1 | inactive | 
CCn1cc(C(=O)O)c(=O)c2cnc(N3CCNCC3)nc21 |  | 3.01% [at 25.6 µM] (inactive)
Cc1ccc(S(=O)(=O)N2CCN(C(=O)CN3CCN(C)CC3)C2)cc1 | inactive | 
Cc1ccc(S(=O)(=O)CCC(=O)Nc2nc3c(s2)CCCC3)cc1 | 8.91 µM (active) | 

— PubChem BioAssay AID1851 (National Center for Advancing Translational Sciences (NCATS), 2009)
